Reference: ChEMBL document CHEMBL3988442, “University of Dundee, Small-Polar-MMV Screening Library” (2021)

biological target: AMP-activated protein kinase, AMPK (Homo sapiens) (UniProt P54646+O43741+P54619+Q9UGJ0+Q9Y478+Q13131+Q9UGI9); experiment: AMP-dependent Kinase enzyme assay. An in vitro enzyme assay that detects ADP turnover that is directly proportional to AMPK activity. This uses naive AMPK that is activated during the assay with MK-8722; assay type: functional; set-up: scale not given: direction of the effect not stated beside the values; conditions: 30 µM

Going from `Cc1cccc(OC2CCN(Cc3ncc[nH]3)CC2)c1` to `Cc1cc(CN2CCC(C3CCN(CCc4ccccc4)C3)CC2)[nH]n1` (centres undefined), the Percent Effect falls from -0.938% to -5.07%.

First: COc1ccc(C(=O)NC2CCN(c3ncccn3)CC2)cc1F
Second: CC(C)c1cc(C(=O)NCC2CCCN(c3ncccn3)C2)n(C)n1 (centres undefined)
The Percent Effect of the first is lower: -7.58% for the first, 5.97% for the second.

First: COC(=O)c1ccc(N(C(=O)c2cc(Cl)ccn2)C(C)C)c(C)c1
Second: Cc1ccnc(NC(=O)c2ccc(F)c(S(=O)(=O)NC3CC3)c2)c1
The Percent Effect of the first is higher: -4.91% for the first, -7.9% for the second.

Going from `COc1ccccc1CC(=O)N(C)Cc1cc(C)on1` to `Cc1ccccc1OCCn1cnc2oc(C)c(C(=O)O)c2c1=O`, the Percent Effect rises from -2.06% to 14.5%.

First: CC(C)(C)C(NC(=O)CCS(C)(=O)=O)c1ccc(F)cc1F (centres undefined)
Second: CCN(CCCNC(=O)Nc1ccccc1C(C)C)S(C)(=O)=O
The Percent Effect of the first is lower: 0.0332% for the first, 11% for the second.

Compared with `CC1CN(c2ncnc3c2cnn3C)CCN1c1nccs1` (centres undefined), `Cc1nc2c(c(N3CCCOCC3)n1)CCN(c1nccs1)CC2` is lower in Percent Effect: 11.2% for the first, -16.9% for the second.

Compared with `c1nc(N2CCOCC2)sc1-c1cncn1CCCN1CCCCC1`, `O=C(C1CCCN(CCc2ccc3c(c2)CCO3)C1)N1CCCC1` (centres undefined) is higher in Percent Effect: -0.295% for the first, 1.69% for the second.

First: CC(C)(CNc1c(C#N)cnc2ccc(Cl)cc12)C(N)=O
Second: Cc1nc(C)c(C(=O)N2CCc3c(Cl)cccc32)o1
The Percent Effect of the first is higher: 6.25% for the first, 1.75% for the second.

Compared with `CC(C(N)=O)N1CCN(c2ncc(Cl)cn2)CC1` (centres undefined), `Cc1nc(C)c(C(C)NCc2cnc(N3CCOCC3)nc2)s1` (centres undefined) is higher in Percent Effect: -1.99% for the first, 7.71% for the second.

Compared with `COCCCN1CC2(CCCN(CCn3cc(Cl)cn3)C2)CCC1=O` (centres undefined), `CCn1cc(NC(=O)NCCN2CCCCCC2=O)cn1` is higher in Percent Effect: 5.56% for the first, 87.7% for the second.

Compared with `CN(C(=O)C1CCN(Cc2cnc3ccccn23)CC1)c1ccccc1`, `O=C(CCOc1ccccc1F)N1CCC(O)CC1` is higher in Percent Effect: -0.957% for the first, 3.95% for the second.

Compared with `CN1CCCC(CCC(=O)N2CCc3c(nc(CC4CC4)[nH]c3=O)C2)C1` (centres undefined), `CC1CCN(C(=O)CCN2Cc3ccccc3C[C@H]2C(N)=O)C1` (some centres undefined) is lower in Percent Effect: 10.8% for the first, -7.65% for the second.

Going from `Cc1nc(CN2CCCC2Cn2ccnc2C(C)C)nc2ccccc12` (centres undefined) to `CCC(=O)N1CCC(c2ncc(C(=O)Nc3ccccc3)c(C)n2)C1` (centres undefined), the Percent Effect rises from -10.6% to 8.33%.

Going from `CN(CCSc1nncn1C(C)(C)C)c1ccccc1` to `OC(CNCCc1nnc2ccccn12)c1ccc(F)c(F)c1` (centres undefined), the Percent Effect falls from 16.1% to 14.5%.

Going from `CC(C)c1nn(C)cc1CNCc1ccnc(N(C)C)c1` to `Cc1cccc(NC(=O)N2CCOCC(CN(C)C)C2)c1C` (centres undefined), the Percent Effect rises from -4.28% to -2.2%.

Going from `NC(=O)NC(CC(=O)N1CCc2sccc2C1)c1ccccc1F` (centres undefined) to `CN1CCc2nc(C3CCCN(S(=O)(=O)c4ccccc4)C3)ncc2C1` (centres undefined), the Percent Effect rises from 3.63% to 6.25%.

Compared with `O=C(Nc1cccc(C(=O)OCC2CCCN2)c1)c1ccoc1` (centres undefined), `CCc1oc(C(=O)OC)cc1Cn1cccc(C(F)(F)F)c1=O` is higher in Percent Effect: 0.474% for the first, 6.73% for the second.

First: c1ccc(CCCn2ccnc2-c2cn(C3CCNCC3)nn2)nc1
Second: Cc1ccc2nc(C(=O)N3CC(n4nc(C)cc4C)C3)cn2c1
The Percent Effect of the first is lower: -13.8% for the first, -4.01% for the second.

Going from `O=C(c1ccc(Cl)s1)N1CCCn2nc(CN3CC[C@H](F)C3)cc2C1` to `Cc1nc(O)cc(CN2C[C@H](NC(=O)C3CCCC3)[C@@H](C3CC3)C2)n1`, the Percent Effect falls from 3.24% to -1.66%.

Molecule `Cc1cc(C)nc(N2CCCC(C)(c3[nH]ncc3C(=O)N(C)C)C2)n1` (centres undefined) has a Percent Effect of 4.6%.
